Data from the supplement of paper PMC11001985.

Compound: C#CCNC(=O)CCSSCCC(=O)NCCc1ccc(C=O)c(C=O)c1
Experiment: lysine labeling ratio R10:1 (500 µM / 50 µM probe), SILAC-ABPP in living cells; higher = lower intrinsic lysine reactivity toward the probe, active = 2 or less
Conditions: HeLa; probe concentrations 500 vs 50 µM
Procedure, shortened: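 With forward and reverse label swaps, light and heavy SILAC HeLa cells, alive and in PBS at room temperature, were exposed to either 500 µM or 50 µM of an alkyne-tagged lysine probe bearing a disulfide link. After mixing, lysates were clicked to biotin-azide, cut with trypsin, pulled down on neutravidin, freed with DTT, alkylated and analysed on a TIMS-TOF Pro by LC-MS/MS. The per-lysine value R is the median over forward and reverse replicates of the filtered median high-probe/low-probe MS1 peptide ratio. It is capped at 20.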

UniProt Q15149, sequence (Q15149 whole entry): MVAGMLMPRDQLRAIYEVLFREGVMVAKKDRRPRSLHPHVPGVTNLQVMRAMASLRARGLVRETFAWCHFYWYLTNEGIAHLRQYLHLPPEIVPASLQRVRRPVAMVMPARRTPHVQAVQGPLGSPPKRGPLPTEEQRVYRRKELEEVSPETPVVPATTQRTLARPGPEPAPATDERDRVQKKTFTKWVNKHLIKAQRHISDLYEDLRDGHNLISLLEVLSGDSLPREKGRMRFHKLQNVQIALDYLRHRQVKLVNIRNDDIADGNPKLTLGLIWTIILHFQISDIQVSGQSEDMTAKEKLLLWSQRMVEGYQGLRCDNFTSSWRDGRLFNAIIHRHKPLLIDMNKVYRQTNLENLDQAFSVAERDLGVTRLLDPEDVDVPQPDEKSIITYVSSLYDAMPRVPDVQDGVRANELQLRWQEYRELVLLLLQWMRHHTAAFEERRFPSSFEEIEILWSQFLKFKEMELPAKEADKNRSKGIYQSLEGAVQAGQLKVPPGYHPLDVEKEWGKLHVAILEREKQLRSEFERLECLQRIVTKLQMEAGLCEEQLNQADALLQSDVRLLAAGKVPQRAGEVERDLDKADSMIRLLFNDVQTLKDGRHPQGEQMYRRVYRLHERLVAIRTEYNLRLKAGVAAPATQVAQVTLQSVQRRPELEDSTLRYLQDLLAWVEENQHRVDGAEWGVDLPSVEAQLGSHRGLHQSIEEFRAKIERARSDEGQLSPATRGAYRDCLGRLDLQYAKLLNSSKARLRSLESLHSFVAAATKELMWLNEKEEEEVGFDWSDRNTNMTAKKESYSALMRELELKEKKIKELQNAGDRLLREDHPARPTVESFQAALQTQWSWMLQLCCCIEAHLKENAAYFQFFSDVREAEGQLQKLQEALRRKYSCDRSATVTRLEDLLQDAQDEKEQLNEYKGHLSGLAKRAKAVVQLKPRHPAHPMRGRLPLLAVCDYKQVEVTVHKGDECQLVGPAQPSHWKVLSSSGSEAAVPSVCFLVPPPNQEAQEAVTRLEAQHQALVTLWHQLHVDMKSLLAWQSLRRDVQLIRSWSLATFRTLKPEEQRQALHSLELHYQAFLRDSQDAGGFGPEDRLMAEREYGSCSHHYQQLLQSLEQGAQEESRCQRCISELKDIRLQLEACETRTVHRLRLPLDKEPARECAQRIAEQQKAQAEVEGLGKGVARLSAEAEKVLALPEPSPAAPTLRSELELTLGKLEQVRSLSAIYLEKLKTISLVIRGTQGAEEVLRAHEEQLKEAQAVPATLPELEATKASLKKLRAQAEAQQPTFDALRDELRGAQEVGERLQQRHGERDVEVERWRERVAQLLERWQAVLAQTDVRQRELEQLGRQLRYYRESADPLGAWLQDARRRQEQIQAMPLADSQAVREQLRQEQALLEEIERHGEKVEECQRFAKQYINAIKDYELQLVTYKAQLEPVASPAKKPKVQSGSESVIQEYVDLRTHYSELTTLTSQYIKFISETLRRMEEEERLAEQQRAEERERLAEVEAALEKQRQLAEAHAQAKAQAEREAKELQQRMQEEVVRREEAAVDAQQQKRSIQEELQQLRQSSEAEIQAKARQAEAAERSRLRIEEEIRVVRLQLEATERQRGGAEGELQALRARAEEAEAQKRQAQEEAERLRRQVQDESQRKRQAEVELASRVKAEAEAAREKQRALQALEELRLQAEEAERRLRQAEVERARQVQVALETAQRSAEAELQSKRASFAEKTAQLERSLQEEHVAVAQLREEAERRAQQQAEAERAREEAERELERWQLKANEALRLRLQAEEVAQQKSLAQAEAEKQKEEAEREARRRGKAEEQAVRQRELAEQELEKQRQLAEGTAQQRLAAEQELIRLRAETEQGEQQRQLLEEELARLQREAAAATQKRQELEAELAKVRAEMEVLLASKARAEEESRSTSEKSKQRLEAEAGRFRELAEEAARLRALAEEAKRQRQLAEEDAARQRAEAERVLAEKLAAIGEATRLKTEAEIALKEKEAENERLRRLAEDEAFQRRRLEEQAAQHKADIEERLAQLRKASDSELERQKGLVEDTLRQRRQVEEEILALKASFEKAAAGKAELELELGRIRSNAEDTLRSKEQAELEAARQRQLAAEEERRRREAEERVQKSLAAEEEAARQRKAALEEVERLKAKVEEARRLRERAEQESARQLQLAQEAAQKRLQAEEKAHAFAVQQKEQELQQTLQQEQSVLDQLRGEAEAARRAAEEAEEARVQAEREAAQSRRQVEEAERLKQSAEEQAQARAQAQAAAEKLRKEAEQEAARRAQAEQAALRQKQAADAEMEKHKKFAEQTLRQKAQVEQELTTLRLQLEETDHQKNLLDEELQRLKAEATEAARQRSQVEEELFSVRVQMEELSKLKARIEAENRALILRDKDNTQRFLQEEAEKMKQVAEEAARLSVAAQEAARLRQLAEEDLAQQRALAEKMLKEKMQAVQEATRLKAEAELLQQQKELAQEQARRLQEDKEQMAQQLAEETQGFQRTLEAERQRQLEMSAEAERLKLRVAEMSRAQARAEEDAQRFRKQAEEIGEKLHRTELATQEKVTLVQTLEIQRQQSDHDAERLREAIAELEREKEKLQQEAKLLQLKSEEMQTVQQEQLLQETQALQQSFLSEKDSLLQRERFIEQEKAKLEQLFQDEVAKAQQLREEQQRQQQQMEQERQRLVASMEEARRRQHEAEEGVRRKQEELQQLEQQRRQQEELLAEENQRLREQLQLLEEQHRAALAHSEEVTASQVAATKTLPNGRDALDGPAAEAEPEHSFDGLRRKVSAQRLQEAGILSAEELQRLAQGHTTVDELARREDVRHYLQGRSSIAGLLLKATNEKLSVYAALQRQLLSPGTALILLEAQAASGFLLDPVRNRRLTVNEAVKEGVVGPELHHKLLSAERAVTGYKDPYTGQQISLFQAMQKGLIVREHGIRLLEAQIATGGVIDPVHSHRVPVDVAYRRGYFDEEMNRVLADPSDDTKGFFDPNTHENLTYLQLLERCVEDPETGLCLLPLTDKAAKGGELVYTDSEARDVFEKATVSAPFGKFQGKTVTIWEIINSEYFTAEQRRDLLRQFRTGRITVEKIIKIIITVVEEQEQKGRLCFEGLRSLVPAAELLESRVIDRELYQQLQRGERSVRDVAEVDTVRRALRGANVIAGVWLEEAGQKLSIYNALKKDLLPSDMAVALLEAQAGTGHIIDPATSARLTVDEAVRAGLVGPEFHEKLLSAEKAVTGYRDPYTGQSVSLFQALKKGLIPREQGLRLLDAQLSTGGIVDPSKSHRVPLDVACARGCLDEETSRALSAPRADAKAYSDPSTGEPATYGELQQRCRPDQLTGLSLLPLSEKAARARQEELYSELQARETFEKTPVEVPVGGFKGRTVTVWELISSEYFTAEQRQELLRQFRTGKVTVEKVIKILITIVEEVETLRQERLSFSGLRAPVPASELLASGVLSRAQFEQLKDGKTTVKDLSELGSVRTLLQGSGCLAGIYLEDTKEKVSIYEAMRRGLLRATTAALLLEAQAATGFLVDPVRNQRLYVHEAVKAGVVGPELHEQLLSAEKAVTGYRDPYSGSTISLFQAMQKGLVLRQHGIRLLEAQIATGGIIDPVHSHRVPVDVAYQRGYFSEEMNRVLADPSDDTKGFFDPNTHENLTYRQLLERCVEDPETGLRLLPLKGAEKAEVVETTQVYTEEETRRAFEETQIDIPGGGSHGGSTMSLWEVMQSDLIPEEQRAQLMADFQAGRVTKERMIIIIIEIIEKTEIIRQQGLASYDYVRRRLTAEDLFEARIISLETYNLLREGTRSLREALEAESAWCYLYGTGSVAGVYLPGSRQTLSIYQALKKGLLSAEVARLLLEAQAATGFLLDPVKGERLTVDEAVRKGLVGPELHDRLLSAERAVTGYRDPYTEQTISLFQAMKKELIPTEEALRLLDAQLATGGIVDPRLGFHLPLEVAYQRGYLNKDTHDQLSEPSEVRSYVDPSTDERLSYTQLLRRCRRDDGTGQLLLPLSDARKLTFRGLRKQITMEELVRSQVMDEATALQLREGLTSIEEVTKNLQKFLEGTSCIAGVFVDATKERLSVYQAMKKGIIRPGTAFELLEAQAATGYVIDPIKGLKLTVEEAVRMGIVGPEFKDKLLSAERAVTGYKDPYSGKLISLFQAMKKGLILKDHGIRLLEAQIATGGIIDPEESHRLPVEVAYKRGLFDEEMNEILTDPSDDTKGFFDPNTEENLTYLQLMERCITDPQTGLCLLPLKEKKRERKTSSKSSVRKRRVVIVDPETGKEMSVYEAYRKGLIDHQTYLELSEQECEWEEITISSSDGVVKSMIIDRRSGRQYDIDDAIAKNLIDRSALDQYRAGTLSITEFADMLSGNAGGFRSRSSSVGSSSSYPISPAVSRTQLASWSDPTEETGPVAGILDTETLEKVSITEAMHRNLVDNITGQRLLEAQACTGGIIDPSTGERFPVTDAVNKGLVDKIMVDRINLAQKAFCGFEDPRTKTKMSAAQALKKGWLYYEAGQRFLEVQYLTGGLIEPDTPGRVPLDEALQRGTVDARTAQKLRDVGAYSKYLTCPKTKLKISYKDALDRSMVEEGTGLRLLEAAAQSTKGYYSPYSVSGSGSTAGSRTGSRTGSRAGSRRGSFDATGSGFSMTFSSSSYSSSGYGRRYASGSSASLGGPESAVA
UniProt P05787, sequence (P05787 whole entry): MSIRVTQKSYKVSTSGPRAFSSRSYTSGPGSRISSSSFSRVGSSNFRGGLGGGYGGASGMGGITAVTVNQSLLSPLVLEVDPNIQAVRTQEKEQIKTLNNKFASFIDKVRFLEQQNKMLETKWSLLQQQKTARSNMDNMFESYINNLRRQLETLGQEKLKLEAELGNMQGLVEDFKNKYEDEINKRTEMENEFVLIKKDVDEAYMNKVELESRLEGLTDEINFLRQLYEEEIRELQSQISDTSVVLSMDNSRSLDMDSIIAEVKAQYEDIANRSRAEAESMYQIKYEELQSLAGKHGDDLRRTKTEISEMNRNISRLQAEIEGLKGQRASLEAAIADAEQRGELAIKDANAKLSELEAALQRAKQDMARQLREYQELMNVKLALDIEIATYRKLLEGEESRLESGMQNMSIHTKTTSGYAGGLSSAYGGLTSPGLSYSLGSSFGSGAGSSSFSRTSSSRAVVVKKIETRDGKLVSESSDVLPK

| Target | lysine labeling ratio R10:1 |
| --- | --- |
| SLC39A6 (lysine site: K249) (UniProt Q13433) | 3.94 (inactive) |
| UniProt P09758 (lysine site: K138) | 5.06 (inactive) |
| RPS3A (lysine site: K46) (UniProt P61247) | 3.87 (inactive) |
| FLNB (lysine site: K2088) (UniProt O75369) | 2.27 (inactive) |
| RAB8A (lysine site: K197) (UniProt P61006) | 2.44 (inactive) |
| UniProt Q15149 (lysine site: K3237) | 1.17 (active) |
| UniProt P04439 (lysine site: K92) | 3.31 (inactive) |
| S100A4 (lysine site: K48) (UniProt P26447) | 5.05 (inactive) |
| ITGA1 (lysine site: K292) (UniProt P56199) | 2.63 (inactive) |
| FSCN1 (lysine site: K220) (UniProt Q16658) | 4.2 (inactive) |
| TMEM30A (lysine site: K279) (UniProt Q9NV96) | 1.73 (active) |
| UniProt P48047 (lysine site: K98) | 1.89 (active) |
| PTPRF (lysine site: K204) (UniProt P10586) | 4.93 (inactive) |
| UniProt P26639 (lysine site: K712) | 1.83 (active) |
| ASPH (lysine site: K110) (UniProt Q12797) | 4.5 (inactive) |
| ICAM1 (lysine site: K67) (UniProt P05362) | 1.69 (active) |
| TUFM (lysine site: K91) (UniProt P49411) | 2.38 (inactive) |
| RPL14 (lysine site: K103) (UniProt P50914) | 3.31 (inactive) |
| SLC25A11 (lysine site: K57) (UniProt Q02978) | 1.95 (active) |
| UniProt P62873 (lysine site: K15) | 3.12 (inactive) |

| Target | lysine labeling ratio R10:1 |
| --- | --- |
| UniProt Q15149 (lysine site: K2277) | 0.748 (active) |
| IGF1R (lysine site: K47) (UniProt P08069) | 3.62 (inactive) |
| GBE1 (lysine site: K554) (UniProt Q04446) | 0.937 (active) |
| CTTN (lysine site: K235) (UniProt Q14247) | 1.56 (active) |
| ITGAV (lysine site: K499) (UniProt P06756) | 3.64 (inactive) |
| MYH9 (lysine site: K1862) (UniProt P35579) | 2.81 (inactive) |
| MSN (lysine site: K313) (UniProt P26038) | 5.6 (inactive) |
| SLC7A11 (lysine site: K222) (UniProt Q9UPY5) | 2.71 (inactive) |
| EPPK1 (lysine site: K2707) (UniProt P58107) | 3.42 (inactive) |
| UniProt P05787 (lysine site: K464) | 5.11 (inactive) |
| LTF (lysine site: K320) (UniProt P02788) | 1.48 (active) |
| UniProt P06576 (lysine site: K133) | 3.53 (inactive) |
| SEMA3C (lysine site: K547) (UniProt Q99985) | 2.69 (inactive) |
| COL5A1 (lysine site: K69) (UniProt P20908) | 2.04 (inactive) |
| PLOD2 (lysine site: K593) (UniProt O00469) | 1.21 (active) |
| EGFR (lysine site: K325) (UniProt P00533) | 5.84 (inactive) |
| UniProt P62263 (lysine site: K106) | 5.29 (inactive) |
| MSN (lysine site: K360) (UniProt P26038) | 2.83 (inactive) |
| UniProt P62249 (lysine site: K26) | 1.43 (active) |
| SLC25A4 (lysine site: K245) (UniProt P12235) | 1.72 (active) |
